Experimental data: PubChem BioAssay
Results with a measured potency or affinity are listed apart. Active and inactive are the calls of the source. Cut-off not given; nearly all actives show IC50 up to about 0.91 µM.

Target: Calcium-dependent protein kinase 4 (Plasmodium falciparum (isolate 3D7)) (UniProt Q8IBS5)
Test: PfCDPK4 kinase inhibitors, biochemical, TCAMS library (AID 1159588)
Details: recombinant PfCDPK4, Kinase-Glo ATP depletion luminescence

Sequence of Calcium-dependent protein kinase 4 (Plasmodium falciparum (isolate 3D7)) (Q8IBS5 whole entry, looked up): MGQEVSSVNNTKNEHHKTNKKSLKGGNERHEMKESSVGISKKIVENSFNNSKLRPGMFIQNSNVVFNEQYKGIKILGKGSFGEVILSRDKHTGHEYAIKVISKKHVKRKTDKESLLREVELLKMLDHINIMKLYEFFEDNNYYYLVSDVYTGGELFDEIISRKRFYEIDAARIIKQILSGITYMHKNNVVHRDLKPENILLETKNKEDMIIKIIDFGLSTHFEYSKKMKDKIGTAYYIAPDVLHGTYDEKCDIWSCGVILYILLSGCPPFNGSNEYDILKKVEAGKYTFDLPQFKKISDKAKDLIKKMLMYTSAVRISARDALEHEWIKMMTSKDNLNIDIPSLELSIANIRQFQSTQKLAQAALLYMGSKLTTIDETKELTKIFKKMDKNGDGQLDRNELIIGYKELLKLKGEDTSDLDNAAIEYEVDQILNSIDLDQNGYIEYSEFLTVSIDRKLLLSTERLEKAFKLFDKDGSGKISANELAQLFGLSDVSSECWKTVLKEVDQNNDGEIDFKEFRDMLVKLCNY

outcome, inactive:
CCN1CCC(N(Cc2ccc(-c3ccc(Cl)cc3)cc2)C(=O)Cn2c(CCc3cccc(F)c3F)cc(=O)c3ccccc32)CC1
O=C(c1ccc(Cl)cc1)C1CCCN(C2CCN(CCc3ccccc3)CC2)C1 (stereo not given)
N#Cc1ccc2c(c1)CCN(CCC1CCC(NC(=O)c3cc4cccc([N+](=O)[O-])c4[nH]3)CC1)C2 (stereo not given)
CCCCNC(=O)C(C)NC(=O)c1ccc(O)c(-c2ccc(Cl)c(Cl)c2)c1 (stereo not given)
CCN(CC)CCOc1ccc(C(O)(C#CC(O)(c2ccc(Br)cc2)c2ccc(OCCN(CC)CC)cc2)c2ccc(Br)cc2)cc1 (stereo not given)
CC(=O)c1ccc(Nc2c(C(N)=O)cnc3cc(-c4c(C)noc4C)ccc23)cc1
O=C(/C=C/c1c[nH]c2ccccc12)NCCCCCN1CCC(c2c[nH]c3ccccc23)CC1
CN1CCCC1CCNCc1ccc(-c2ccc(CNCCc3ccccc3)cn2)cc1 (stereo not given)
NC1=NC(c2ccccc2)(c2ccccc2)C(=O)N1Cc1ccc(-c2cccnc2)cc1
CCCCCCNC(=O)C1Cc2c([nH]c3ccc(C)cc23)C2(CCN(Cc3ccccc3)CC2)N1 (stereo not given)
Cc1ccc2nc(C)cc(NN=CC=Cc3ccccc3)c2c1
CCOc1c(CNCCCNc2cc(=O)c3ccccc3[nH]2)cc(I)cc1OC
CC(=O)CSC(C=Cc1ccc(N(C)C)cc1)=Nc1ccccc1
N#Cc1ccc(N(CCOc2ccc3c(c2)CCC(=O)N3)Cc2ccccc2C(F)(F)F)cc1C(F)(F)F
COc1ccccc1CC1CCCN(C2CCC(NC(=O)c3cc4ccccc4[nH]3)CC2)C1 (stereo not given)
COc1ccc2nccc([C@@H](O)CN3CCC(NC(=O)/C=C/c4cccc(NC(C)=O)c4)CC3)c2c1
c1ccc(-c2cc(NCc3cccc4ccccc34)c3[nH]ncc3n2)cc1
Cn1nc(-c2ccc(NC(=O)Nc3cc(C(F)(F)F)ccc3F)c(F)c2)c2cnc(NCCCn3ccnc3)nc21
COc1ccc2nccc(N3CCN(CCNCc4ccc5c(n4)NC(=O)CS5)CC3)c2c1
FC(F)(F)c1ccc2nc(-c3ccc(-c4cccc(CNCCc5ccncc5)c4)s3)[nH]c2c1
O=C(NCCCCN1CCC(c2ccc3c(c2OC(=O)c2ccc(NC(=O)c4ccc(Cl)cc4)cc2)CCCC3)CC1)c1ccc(NC(=O)c2ccc(Cl)cc2)cc1
NCCCCNc1cc(-c2ccnc(Nc3cccc(Cl)c3)n2)ccn1
CCCN1CCN(c2ccccc2NS(=O)(=O)c2ccc(C(=O)Nc3ccc(Cl)cc3)cc2)CC1
Cc1ccc(C(=O)Nc2ccc(Nc3ccnc4cc(-c5ccncc5)ccc34)cc2O)cc1
Cc1cc(NCCC(=O)NCc2cccc(F)c2)nc(NCCc2ccc(F)cc2)n1
Cc1ccc(Nc2nccc(NCC(O)c3cccc(C(F)(F)F)c3)n2)cc1 (stereo not given)
CC(C)NCc1ccc(-c2cccc(-c3nc4ccc(F)cc4[nH]3)c2)cc1
Cn1c2ccccc2c2c3ccccc3c(CNC(CO)(CO)CO)cc21
COc1ccc(CNCc2ccccc2)cc1-c1cccc(S(=O)(=O)NCCN2CCCC2)c1
CC(=O)Nc1nc(N)c2c(ccc3c2ccn3CC(C)C)n1
c1ccc2[nH]c(-c3ccc(-c4ccc(CN5CCN(c6ccncc6)CC5)cc4)cc3)nc2c1
O=C(NCc1cccc(CN2CCOCC2)c1)c1cc(Br)cc(N2CCN(c3ccncc3)CC2)c1
Cc1[nH]c(C)c(-c2ccc(-c3ccc(Cl)cc3)nc2)c(=O)c1Br
COCCn1c(-c2cccc(Cl)c2)nn(-c2ccc([N+](=O)[O-])cc2Cl)c1=S
O=C(Cn1c(CCc2cccc(F)c2F)cc(=O)c2ccccc21)N(Cc1ccc(-c2ccc(C(F)(F)F)cc2)cc1)C1CCN(CCO)CC1
COc1ccccc1NC(=O)CSc1nc2cccnc2n1-c1ccccc1OC
CC(C)N(Cc1cnc(N)c(C#N)n1)c1ccc(Cl)c(Cl)c1
c1cc(CNc2ncc(-c3ccsc3)c(-c3nccs3)n2)ccn1
Cc1ccccc1C1CCN(C2CCC(NC(=O)/C=C/c3ccccc3C(F)(F)F)CC2)CC1 (stereo not given)
FC(F)(F)c1ccc2nc(-c3ccc(-c4ccc(CNCC5CCCO5)cc4)cc3)[nH]c2c1 (stereo not given)
